Common to all, as to test: DAPPL (digital affinity profiling via proximity ligation, sequencing); 10 mM Tris-HCl pH 7.5, 50 mM NaCl, 1 mM DTT, 4% glycerol, room temperature, 30 min; GST-TFs on glutathione beads, 16-mer random dsDNA library, 0.1% formaldehyde crosslink after washing; high values mean tight binding
Conditions in all cases: protein: recombinant; tags: N-terminal GST; dsDNA, one strand shown

One assay addresses T1, ERF (Homo sapiens, UniProt P50548 1-548).
T1 sequence: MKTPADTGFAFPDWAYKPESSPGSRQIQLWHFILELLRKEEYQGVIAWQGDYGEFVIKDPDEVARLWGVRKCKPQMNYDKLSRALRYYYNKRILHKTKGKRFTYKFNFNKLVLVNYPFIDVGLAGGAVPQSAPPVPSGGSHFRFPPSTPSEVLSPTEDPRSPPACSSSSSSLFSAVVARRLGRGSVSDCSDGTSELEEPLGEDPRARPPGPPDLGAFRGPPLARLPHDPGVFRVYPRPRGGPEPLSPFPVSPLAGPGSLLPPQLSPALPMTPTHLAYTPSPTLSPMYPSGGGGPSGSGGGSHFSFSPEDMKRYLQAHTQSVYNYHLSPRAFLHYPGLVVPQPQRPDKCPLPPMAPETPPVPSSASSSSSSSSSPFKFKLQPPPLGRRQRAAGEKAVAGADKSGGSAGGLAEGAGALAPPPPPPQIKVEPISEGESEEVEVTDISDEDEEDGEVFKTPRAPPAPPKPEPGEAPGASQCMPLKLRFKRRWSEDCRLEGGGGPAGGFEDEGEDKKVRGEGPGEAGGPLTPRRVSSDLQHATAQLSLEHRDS
Put shortly: (§1)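 Sequencing on an Illumina NextSeq500 followed washing, crosslinking with 0.1% formaldehyde, proximity ligation (BsaI/T4 ligase, 1 h, 37 °C) and PCR amplification of pools that had been incubated for 30 min at room temperature with 200 nmole of a random double-stranded 16-mer DNA library in Tris/NaCl/DTT/glycerol buffer. Each pool held DNA-barcoded human transcription factors, expressed in yeast as GST fusions and captured on glutathione beads, plus a tag-only sample. Binding signal is a hexamer's read frequency for a factor divided by its frequency in the tag-only sample.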

The target of a further assay is T2, ETV3L (Homo sapiens, UniProt Q6ZN32 1-361).
T2 sequence: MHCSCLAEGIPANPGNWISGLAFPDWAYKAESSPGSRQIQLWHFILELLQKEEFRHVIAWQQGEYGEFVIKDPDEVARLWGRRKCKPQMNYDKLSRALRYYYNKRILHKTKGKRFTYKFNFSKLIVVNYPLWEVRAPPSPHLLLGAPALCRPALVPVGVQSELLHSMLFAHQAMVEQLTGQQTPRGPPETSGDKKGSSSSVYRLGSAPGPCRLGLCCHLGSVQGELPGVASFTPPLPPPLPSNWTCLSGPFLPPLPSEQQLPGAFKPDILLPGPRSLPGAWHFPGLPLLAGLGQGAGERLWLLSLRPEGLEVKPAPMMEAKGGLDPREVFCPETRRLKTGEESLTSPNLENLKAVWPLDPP
In short, it runs like this:
as §1

The target in the next assay is T3, ETS2 (Homo sapiens, UniProt P15036 1-469).
T3 sequence: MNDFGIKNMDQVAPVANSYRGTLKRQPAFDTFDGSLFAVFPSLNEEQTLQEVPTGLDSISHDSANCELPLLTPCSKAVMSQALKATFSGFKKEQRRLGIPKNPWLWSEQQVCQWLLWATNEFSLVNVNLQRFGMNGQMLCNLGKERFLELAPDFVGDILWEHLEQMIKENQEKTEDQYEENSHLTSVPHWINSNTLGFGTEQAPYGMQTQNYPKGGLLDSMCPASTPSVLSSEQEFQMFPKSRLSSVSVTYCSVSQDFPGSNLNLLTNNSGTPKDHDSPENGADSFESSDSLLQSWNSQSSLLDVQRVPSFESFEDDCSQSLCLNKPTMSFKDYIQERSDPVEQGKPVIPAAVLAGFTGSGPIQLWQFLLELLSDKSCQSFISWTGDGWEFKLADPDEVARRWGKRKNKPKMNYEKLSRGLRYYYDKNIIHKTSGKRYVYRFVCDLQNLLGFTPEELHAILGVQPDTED
Put shortly: as §1

The target of another assay is T4, SPDEF (Homo sapiens, UniProt O95238 1-335).
T4 sequence: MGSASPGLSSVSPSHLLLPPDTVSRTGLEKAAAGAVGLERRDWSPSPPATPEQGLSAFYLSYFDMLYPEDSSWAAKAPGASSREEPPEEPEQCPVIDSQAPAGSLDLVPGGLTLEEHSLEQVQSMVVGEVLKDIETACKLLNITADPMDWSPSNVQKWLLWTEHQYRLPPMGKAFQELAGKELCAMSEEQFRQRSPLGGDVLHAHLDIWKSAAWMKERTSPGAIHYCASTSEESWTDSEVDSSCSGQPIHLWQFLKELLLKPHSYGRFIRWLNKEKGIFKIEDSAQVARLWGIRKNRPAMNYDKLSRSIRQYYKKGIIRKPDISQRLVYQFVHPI
Put shortly:
as §1

The target of the next assay is T5, ETV7 (Homo sapiens, UniProt Q9Y603 1-341).
T5 sequence: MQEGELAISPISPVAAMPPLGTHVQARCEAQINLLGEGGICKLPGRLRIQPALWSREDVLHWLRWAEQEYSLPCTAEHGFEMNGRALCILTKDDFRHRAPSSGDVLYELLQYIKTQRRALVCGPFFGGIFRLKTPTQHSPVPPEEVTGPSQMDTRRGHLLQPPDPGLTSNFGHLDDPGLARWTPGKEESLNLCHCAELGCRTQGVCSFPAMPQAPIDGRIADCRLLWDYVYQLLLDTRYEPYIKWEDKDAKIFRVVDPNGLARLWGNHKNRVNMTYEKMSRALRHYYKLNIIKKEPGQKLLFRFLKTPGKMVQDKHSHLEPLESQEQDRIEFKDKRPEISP
In short, it runs like this: as §1

A further assay concerns the target T6, ELF5 (Homo sapiens, UniProt Q9UKW6-2 1-255).
T6 sequence: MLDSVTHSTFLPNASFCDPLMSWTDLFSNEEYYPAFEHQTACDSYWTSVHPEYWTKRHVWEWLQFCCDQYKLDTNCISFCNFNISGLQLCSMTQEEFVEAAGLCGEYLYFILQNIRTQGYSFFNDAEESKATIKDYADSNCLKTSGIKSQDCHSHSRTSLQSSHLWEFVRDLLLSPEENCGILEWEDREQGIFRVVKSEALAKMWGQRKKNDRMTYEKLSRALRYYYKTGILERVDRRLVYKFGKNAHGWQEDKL
In short, it runs like this: as §1

In a further assay the target is T7, ETV3 (Homo sapiens, UniProt P41162-2 1-143).
T7 sequence: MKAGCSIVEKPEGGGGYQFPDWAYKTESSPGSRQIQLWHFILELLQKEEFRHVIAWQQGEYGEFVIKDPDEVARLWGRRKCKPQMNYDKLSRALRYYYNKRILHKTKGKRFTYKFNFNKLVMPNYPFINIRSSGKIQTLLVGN
Put shortly:
as §1

A further assay has as its target ETV6 (Homo sapiens, UniProt P41212 1-452). In short, it runs like this:
as §1

ETV6, sequence (P41212 whole entry): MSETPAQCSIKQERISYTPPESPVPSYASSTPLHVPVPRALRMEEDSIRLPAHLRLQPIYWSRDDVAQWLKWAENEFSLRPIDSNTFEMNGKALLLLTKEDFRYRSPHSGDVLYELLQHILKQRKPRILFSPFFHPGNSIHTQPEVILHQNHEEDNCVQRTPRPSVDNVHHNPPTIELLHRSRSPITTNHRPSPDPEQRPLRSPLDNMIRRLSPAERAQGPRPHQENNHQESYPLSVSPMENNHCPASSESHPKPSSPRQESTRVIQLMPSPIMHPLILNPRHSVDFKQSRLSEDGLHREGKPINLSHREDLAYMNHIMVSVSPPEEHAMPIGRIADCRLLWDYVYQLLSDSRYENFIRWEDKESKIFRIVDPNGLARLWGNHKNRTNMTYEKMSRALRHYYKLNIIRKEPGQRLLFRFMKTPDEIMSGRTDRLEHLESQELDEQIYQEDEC

In the case of TCGCAC, the binding signal is 1.06 fold enrichment (6-mer frequency, TF over GST control) with ERF; 1.06 fold enrichment (6-mer frequency, TF over GST control) with ETV3L; 1.04 fold enrichment (6-mer frequency, TF over GST control) in the assay with ETS2; 1.05 fold enrichment (6-mer frequency, TF over GST control) in the assay with SPDEF; 1.03 fold enrichment (6-mer frequency, TF over GST control) with ETV7; 1.06 fold enrichment (6-mer frequency, TF over GST control) with ELF5. The binding signal in the assay with ETV3 was 1.07 fold enrichment (6-mer frequency, TF over GST control).

As to TGAAAA, the binding signal was 1.04 fold enrichment (6-mer frequency, TF over GST control) with ERF; 1.07 fold enrichment (6-mer frequency, TF over GST control) with ETV3L; 1.11 fold enrichment (6-mer frequency, TF over GST control) in the assay with ETS2; 1.01 fold enrichment (6-mer frequency, TF over GST control) in the assay with SPDEF; 1.07 fold enrichment (6-mer frequency, TF over GST control) with ETV7; 1.06 fold enrichment (6-mer frequency, TF over GST control) with ELF5.

GGAAGT: the binding signal in the assay with ERF was 2.56 fold enrichment (6-mer frequency, TF over GST control); in the assay with ETV3L, 2.86 fold enrichment (6-mer frequency, TF over GST control); with ETS2, 3.2 fold enrichment (6-mer frequency, TF over GST control); with SPDEF it was 2.97 fold enrichment (6-mer frequency, TF over GST control); with ETV7 it was 2.91 fold enrichment (6-mer frequency, TF over GST control); with ELF5 it was 3.88 fold enrichment (6-mer frequency, TF over GST control). Besides, the binding signal was 3.42 fold enrichment (6-mer frequency, TF over GST control) in the assay with ETV3 and 3.88 fold enrichment (6-mer frequency, TF over GST control) in the assay with ETV6.

Turning to GCAAAA, the binding signal with ERF was 1.14 fold enrichment (6-mer frequency, TF over GST control); with ETV3L, 1.06 fold enrichment (6-mer frequency, TF over GST control); with ETS2 it was 1.18 fold enrichment (6-mer frequency, TF over GST control); with SPDEF, 1 fold enrichment (6-mer frequency, TF over GST control); with ETV7, 1.09 fold enrichment (6-mer frequency, TF over GST control); with ELF5 it was 1.06 fold enrichment (6-mer frequency, TF over GST control). Further, the binding signal with ETV3 is 1.07 fold enrichment (6-mer frequency, TF over GST control); in the assay with ETV6, 1.04 fold enrichment (6-mer frequency, TF over GST control).

With CGCTCA, the binding signal is 1.2 fold enrichment (6-mer frequency, TF over GST control) with ERF; 1.24 fold enrichment (6-mer frequency, TF over GST control) with ETV3L; 1.14 fold enrichment (6-mer frequency, TF over GST control) with ETS2; 1.05 fold enrichment (6-mer frequency, TF over GST control) with SPDEF; 1.09 fold enrichment (6-mer frequency, TF over GST control) with ETV7; 1.16 fold enrichment (6-mer frequency, TF over GST control) in the assay with ELF5. Moreover, the binding signal is 1.07 fold enrichment (6-mer frequency, TF over GST control) in the assay with ETV3 and 1.09 fold enrichment (6-mer frequency, TF over GST control) with ETV6.

For the sequence TACTAG, the binding signal was 1.07 fold enrichment (6-mer frequency, TF over GST control) with ERF; 1.04 fold enrichment (6-mer frequency, TF over GST control) in the assay with ETV3L; 1 fold enrichment (6-mer frequency, TF over GST control) in the assay with ETS2; 1.01 fold enrichment (6-mer frequency, TF over GST control) with SPDEF; 1 fold enrichment (6-mer frequency, TF over GST control) with ETV7.

As for CGAAAC, the binding signal in the assay with ERF was 1.24 fold enrichment (6-mer frequency, TF over GST control); in the assay with ETV3L, 1.22 fold enrichment (6-mer frequency, TF over GST control); with ETS2, 1.16 fold enrichment (6-mer frequency, TF over GST control); with SPDEF, 1.22 fold enrichment (6-mer frequency, TF over GST control); in the assay with ETV7, 1.22 fold enrichment (6-mer frequency, TF over GST control); in the assay with ELF5, 1.12 fold enrichment (6-mer frequency, TF over GST control). Besides, the binding signal in the assay with ETV3 is 1.08 fold enrichment (6-mer frequency, TF over GST control); with ETV6, 1.16 fold enrichment (6-mer frequency, TF over GST control).

TTTGGA: the binding signal is 1.2 fold enrichment (6-mer frequency, TF over GST control) with ERF; 1.21 fold enrichment (6-mer frequency, TF over GST control) in the assay with ETV3L; 1.19 fold enrichment (6-mer frequency, TF over GST control) in the assay with ETS2; 1.23 fold enrichment (6-mer frequency, TF over GST control) in the assay with SPDEF; 1.3 fold enrichment (6-mer frequency, TF over GST control) with ETV7; 1.15 fold enrichment (6-mer frequency, TF over GST control) in the assay with ELF5. Further, the binding signal is 1.19 fold enrichment (6-mer frequency, TF over GST control) in the assay with ETV3 and 1.15 fold enrichment (6-mer frequency, TF over GST control) with ETV6.

As for AATTCA, the binding signal with ERF was 1.22 fold enrichment (6-mer frequency, TF over GST control); with ETV3L, 1.35 fold enrichment (6-mer frequency, TF over GST control); in the assay with ETS2, 1.39 fold enrichment (6-mer frequency, TF over GST control); in the assay with SPDEF it was 1.24 fold enrichment (6-mer frequency, TF over GST control); with ETV7, 1.28 fold enrichment (6-mer frequency, TF over GST control); with ELF5, 1.3 fold enrichment (6-mer frequency, TF over GST control). The binding signal with ETV3 was 1.31 fold enrichment (6-mer frequency, TF over GST control); in the assay with ETV6, 1.23 fold enrichment (6-mer frequency, TF over GST control).

Turning to TTGGGT, the binding signal was 1.27 fold enrichment (6-mer frequency, TF over GST control) with ERF; 1.1 fold enrichment (6-mer frequency, TF over GST control) with ETV3L; 1.03 fold enrichment (6-mer frequency, TF over GST control) in the assay with ETS2; 1.04 fold enrichment (6-mer frequency, TF over GST control) in the assay with SPDEF; 1.08 fold enrichment (6-mer frequency, TF over GST control) with ETV7; 1.08 fold enrichment (6-mer frequency, TF over GST control) with ELF5.

Take TCATCG: the binding signal was 1.06 fold enrichment (6-mer frequency, TF over GST control) with ERF and 1.08 fold enrichment (6-mer frequency, TF over GST control) with ETV3L.

Source of the values: PMC7862700, “An all-to-all approach to the identification of sequence-specific readers for epigenetic DNA modifications on cytosine”.
